Assay results from the supplement of paper PMC10849652.
Targets with a hit are over-represented here; the source holds about 7,900 in all. About 0.6% of all pairs of compound and target were hits.

Assays:
Test in all cases: log2 fold change, soluble protein after heating vs DMSO (PISA); higher = thermal stabilisation; K562 cells, 10 uM, 30 min; active = over 0.2 and 3.5 SD of the protein, either way, in both replicates (recomputed)
[1] = compound: CS(=O)(=O)c1ccc(-c2cnc(N)c(C(=O)Nc3ccccc3)n2)cc1
In short: (§1)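 Values are thermal stability changes relative to control samples and are taken from duplicates. They are stated as log2 fold changes. Before quantification by TMTpro 16plex LC-MS/MS with equalised channel sums, K562 cells at 2×10^6 cells/mL were treated with 10 μM compound for 30 min, heated in aliquots for 3 min across 48°C-58°C, pooled, extracted in PBS with 0.5% NP-40 at 4°C, and centrifuged at 21,000xg for 90 min to give the soluble supernatant.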

crizotinib = compound: C[C@@H](Oc1cc(-c2cnn(C3CCNCC3)c2)cnc1N)c1c(Cl)ccc(F)c1Cl [crizotinib]
In short: as §1

[2] = compound: C[C@@H]1COCCN1C2=NC(=NC(=C2)C3(CC3)S(=O)(=O)C)C4=C5C=CNC5=CC=C4
In short: as §1

[3] = compound: C[C@H](C1=CC=C(C=C1)C(=O)NC2=C3C=CNC3=NC=C2)N
In short: as §1

duvelisib = compound: C[C@H](Nc1ncnc2nc[nH]c12)c1cc2cccc(Cl)c2c(=O)n1-c1ccccc1 [duvelisib]
In short: as §1

gandotinib = compound: Cc1cc(Nc2cc(CN3CCOCC3)c3nc(C)c(Cc4ccc(Cl)cc4F)n3n2)n[nH]1 [gandotinib]
In short: as §1

tozasertib = compound: Cc1cc(Nc2cc(N3CCN(C)CC3)nc(Sc3ccc(NC(=O)C4CC4)cc3)n2)n[nH]1 [tozasertib]
In short: as §1

[4] = compound: Cc1cc(SCc2sc(-c3ccc(C(F)(F)F)cc3)nc2C)ccc1OCC(=O)O
In short: as §1

doramapimod = compound: Cc1ccc(-n2nc(C(C)(C)C)cc2NC(=O)Nc2ccc(OCCN3CCOCC3)c3ccccc23)cc1 [doramapimod]
In short: as §1

ispinesib = compound: Cc1ccc(C(=O)N(CCCN)[C@@H](c2nc3cc(Cl)ccc3c(=O)n2Cc2ccccc2)C(C)C)cc1 [ispinesib]
In short: as §1

Measured: log2 fold change

U2AF2 (UniProt P26368)
UniProt P26368, sequence (P26368 whole entry, looked up): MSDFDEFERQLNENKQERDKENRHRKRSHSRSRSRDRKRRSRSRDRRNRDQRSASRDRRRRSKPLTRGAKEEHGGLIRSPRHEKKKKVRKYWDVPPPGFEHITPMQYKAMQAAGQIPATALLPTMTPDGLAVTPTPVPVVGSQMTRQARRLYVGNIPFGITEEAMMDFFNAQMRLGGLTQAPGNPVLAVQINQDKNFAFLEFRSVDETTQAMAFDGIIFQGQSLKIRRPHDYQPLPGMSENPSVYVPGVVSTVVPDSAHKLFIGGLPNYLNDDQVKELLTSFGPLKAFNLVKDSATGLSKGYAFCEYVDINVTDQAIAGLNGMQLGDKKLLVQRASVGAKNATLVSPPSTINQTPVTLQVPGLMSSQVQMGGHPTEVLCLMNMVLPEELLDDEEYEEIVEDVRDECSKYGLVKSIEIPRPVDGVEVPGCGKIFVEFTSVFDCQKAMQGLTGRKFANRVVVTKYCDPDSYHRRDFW
inactive: [1] 0.036 | crizotinib -0.101 | [2] 0.057 | [3] -0.101 | duvelisib -0.029 | gandotinib 0.036 | tozasertib 0.008 | [4] 0.063 | doramapimod -0.006 | ispinesib 0.014

WDR61 (UniProt Q9GZS3)
inactive: [1] 0.043 | crizotinib -0.044 | [2] 0.071 | [3] -0.056 | duvelisib 0.059 | gandotinib -0.099 | tozasertib -0.072 | [4] -0.017 | doramapimod -0.004 | ispinesib -0.028

WARS1 (UniProt G3V3P2)
inactive: [1] -0.07

UHRF1BP1L (UniProt A0JNW5)
inactive: [1] 0.001 | crizotinib -0.04 | [2] 0.031 | [3] -0.002 | duvelisib 0.091 | gandotinib -0.038 | tozasertib -0.025 | [4] -0.024 | doramapimod 0.046 | ispinesib 0.2

UBA1 (UniProt P22314)
inactive: [1] 0.127 | crizotinib -0.338 | [2] 0.091 | [3] 0.017 | duvelisib -0.014 | gandotinib -0.068 | tozasertib 0.066 | [4] 0.148 | doramapimod -0.031 | ispinesib -0.11

VTI1A (UniProt Q96AJ9)
UniProt Q96AJ9, sequence (Q96AJ9 whole entry, looked up): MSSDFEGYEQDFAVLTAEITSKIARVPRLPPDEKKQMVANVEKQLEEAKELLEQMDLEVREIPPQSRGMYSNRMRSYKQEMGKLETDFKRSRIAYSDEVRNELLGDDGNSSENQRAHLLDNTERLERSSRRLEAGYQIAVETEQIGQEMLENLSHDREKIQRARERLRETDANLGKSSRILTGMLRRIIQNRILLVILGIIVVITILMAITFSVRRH
inactive: [1] -0.007 | crizotinib -0.072 | [2] 0.038 | [3] -0.022 | duvelisib 0.1 | gandotinib 0.046 | tozasertib 0.038 | [4] -0.019 | doramapimod 0.054 | ispinesib -0.237

WBP4 (UniProt O75554)
UniProt O75554, sequence (O75554 whole entry, looked up): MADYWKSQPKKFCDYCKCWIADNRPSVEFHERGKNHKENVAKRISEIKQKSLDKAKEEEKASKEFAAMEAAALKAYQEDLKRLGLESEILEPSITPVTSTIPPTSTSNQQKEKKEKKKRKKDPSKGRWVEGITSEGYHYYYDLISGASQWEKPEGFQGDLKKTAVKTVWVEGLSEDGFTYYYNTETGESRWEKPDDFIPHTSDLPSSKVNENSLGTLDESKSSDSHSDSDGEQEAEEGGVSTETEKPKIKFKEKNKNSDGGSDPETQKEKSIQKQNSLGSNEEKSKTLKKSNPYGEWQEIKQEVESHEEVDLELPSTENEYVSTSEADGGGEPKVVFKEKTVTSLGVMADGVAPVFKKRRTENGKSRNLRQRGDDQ
inactive: [1] -0.032 | crizotinib 0.059 | [2] 0.004 | [3] -0.015 | duvelisib 0.011 | gandotinib -0.022 | tozasertib -0.016 | [4] 0.01 | doramapimod 0.018 | ispinesib -0.044

TMEM63B (UniProt Q5T3F8)
inactive: [1] -0.127 | crizotinib 0.045 | [2] -0.042 | [3] -0.014 | duvelisib -0.085 | gandotinib -0.028 | tozasertib -0.007 | [4] 0.015 | doramapimod -0.047
active: ispinesib -0.312

TMEM223 (UniProt A0PJW6)
UniProt A0PJW6, sequence (A0PJW6 whole entry, looked up): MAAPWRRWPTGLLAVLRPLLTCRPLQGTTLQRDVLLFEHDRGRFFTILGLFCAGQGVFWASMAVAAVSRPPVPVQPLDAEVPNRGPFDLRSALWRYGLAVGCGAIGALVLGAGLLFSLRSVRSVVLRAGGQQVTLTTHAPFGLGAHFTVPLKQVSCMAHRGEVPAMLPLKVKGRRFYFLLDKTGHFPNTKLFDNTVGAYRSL
inactive: [1] -0.008 | crizotinib -0.045 | [2] 0.038 | [3] 0.002 | duvelisib 0.043 | gandotinib -0.14 | tozasertib 0.061 | [4] 0 | doramapimod 0.015
active: ispinesib -0.254

VDAC1 (UniProt P21796)
inactive: [1] 0 | crizotinib 0.076 | [2] -0.004 | [3] -0.063 | duvelisib -0.002 | gandotinib 0.017 | tozasertib 0 | [4] -0.031 | doramapimod -0.024 | ispinesib 0.034

TRIP10 (UniProt Q15642)
UniProt Q15642, sequence (Q15642 whole entry, looked up): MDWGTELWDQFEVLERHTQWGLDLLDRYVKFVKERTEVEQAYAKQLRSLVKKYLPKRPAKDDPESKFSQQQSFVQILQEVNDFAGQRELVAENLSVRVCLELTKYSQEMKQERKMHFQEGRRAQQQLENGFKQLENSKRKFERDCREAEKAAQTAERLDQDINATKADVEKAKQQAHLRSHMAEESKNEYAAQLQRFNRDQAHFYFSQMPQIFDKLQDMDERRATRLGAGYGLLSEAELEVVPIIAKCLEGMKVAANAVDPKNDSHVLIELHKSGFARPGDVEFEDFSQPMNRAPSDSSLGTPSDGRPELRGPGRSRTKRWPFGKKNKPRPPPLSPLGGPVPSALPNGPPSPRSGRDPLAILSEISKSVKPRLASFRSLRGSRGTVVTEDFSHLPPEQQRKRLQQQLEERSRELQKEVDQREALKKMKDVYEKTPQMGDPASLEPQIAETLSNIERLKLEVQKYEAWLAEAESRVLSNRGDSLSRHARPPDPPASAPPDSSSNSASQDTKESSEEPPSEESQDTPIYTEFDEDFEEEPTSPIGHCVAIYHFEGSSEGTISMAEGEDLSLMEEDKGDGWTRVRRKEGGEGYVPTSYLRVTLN
inactive: [1] 0.08 | crizotinib -0.009 | [2] -0.085 | [3] -0.026 | duvelisib 0.005 | gandotinib 0.044 | tozasertib -0.003 | [4] 0.038 | doramapimod -0.036 | ispinesib -0.021

TMEM161A (UniProt Q9NX61)
inactive: [1] -0.038 | crizotinib -0.026 | [2] -0.006 | [3] 0.001 | duvelisib -0.032 | gandotinib -0.156 | tozasertib -0.145 | [4] 0.051 | doramapimod -0.023 | ispinesib -0.251

TMEM173 (UniProt Q86WV6)
inactive: [1] 0.042 | crizotinib 0.147 | [2] 0.041 | [3] 0.004 | duvelisib 0.017 | gandotinib -0.151 | tozasertib 0.01 | [4] 0.078 | doramapimod 0.023 | ispinesib 0.037

WASHC5 (UniProt Q12768)
inactive: [1] -0.023 | crizotinib -0.133 | [2] -0.068 | [3] 0.053 | duvelisib -0.034 | gandotinib -0.002 | tozasertib -0.02 | [4] 0.032 | doramapimod 0.073 | ispinesib -0.093

TRAM1 (UniProt Q15629)
inactive: [1] 0.075 | [2] 0.017 | [3] 0.014 | duvelisib -0.003 | tozasertib -0.124 | [4] 0.09 | doramapimod -0.119
active: crizotinib -0.587 | gandotinib -0.47 | ispinesib -0.964

VPS18 (UniProt Q9P253)
inactive: [1] -0.008 | crizotinib -0.21 | [2] -0.013 | [3] 0.05 | duvelisib -0.035 | gandotinib -0.041 | tozasertib 0.009 | [4] 0.063 | doramapimod -0.014 | ispinesib -0.203

USP48 (UniProt Q86UV5)
inactive: [1] 0.015

VPS35L (UniProt Q7Z3J2)
UniProt Q7Z3J2, sequence (Q7Z3J2 whole entry, looked up): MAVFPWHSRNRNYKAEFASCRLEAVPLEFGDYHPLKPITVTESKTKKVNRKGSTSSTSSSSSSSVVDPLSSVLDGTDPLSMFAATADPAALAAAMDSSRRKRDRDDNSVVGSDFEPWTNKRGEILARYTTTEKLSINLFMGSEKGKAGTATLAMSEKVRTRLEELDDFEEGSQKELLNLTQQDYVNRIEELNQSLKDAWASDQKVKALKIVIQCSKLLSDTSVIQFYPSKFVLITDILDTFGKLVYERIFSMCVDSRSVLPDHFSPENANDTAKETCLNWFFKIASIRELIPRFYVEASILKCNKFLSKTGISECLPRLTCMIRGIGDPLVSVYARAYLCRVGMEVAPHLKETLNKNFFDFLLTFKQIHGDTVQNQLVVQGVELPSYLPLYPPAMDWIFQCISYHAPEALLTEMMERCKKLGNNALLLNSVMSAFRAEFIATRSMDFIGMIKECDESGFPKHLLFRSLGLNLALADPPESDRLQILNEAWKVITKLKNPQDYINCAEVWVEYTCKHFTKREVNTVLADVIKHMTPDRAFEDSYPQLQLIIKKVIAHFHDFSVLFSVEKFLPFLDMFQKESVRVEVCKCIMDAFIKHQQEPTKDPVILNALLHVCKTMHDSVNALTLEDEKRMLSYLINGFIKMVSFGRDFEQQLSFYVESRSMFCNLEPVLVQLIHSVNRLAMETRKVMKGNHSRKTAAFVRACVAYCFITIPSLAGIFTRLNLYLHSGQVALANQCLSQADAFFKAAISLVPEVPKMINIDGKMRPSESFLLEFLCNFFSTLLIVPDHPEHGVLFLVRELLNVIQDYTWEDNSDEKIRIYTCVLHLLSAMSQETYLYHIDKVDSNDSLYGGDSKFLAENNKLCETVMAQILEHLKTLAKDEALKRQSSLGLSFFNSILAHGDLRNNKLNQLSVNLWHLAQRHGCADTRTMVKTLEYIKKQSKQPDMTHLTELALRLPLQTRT
inactive: [1] 0.054 | crizotinib -0.128 | [2] -0.043 | [3] 0.186 | duvelisib 0.033 | gandotinib 0 | tozasertib 0.026 | [4] 0.023 | doramapimod 0.02 | ispinesib -0.11

UCHL5 (UniProt Q9Y5K5)
UniProt Q9Y5K5, sequence (Q9Y5K5 whole entry, looked up): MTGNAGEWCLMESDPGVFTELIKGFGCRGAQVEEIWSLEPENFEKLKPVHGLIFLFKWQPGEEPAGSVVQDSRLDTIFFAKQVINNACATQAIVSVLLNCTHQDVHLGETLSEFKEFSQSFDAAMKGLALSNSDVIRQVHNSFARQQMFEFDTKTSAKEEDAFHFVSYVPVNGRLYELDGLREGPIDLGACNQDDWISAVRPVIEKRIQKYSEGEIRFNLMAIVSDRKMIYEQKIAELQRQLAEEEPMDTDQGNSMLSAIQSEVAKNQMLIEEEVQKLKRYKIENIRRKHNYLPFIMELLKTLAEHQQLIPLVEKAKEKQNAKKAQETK
inactive: [1] 0.023 | crizotinib -0.066 | [2] 0 | [3] -0.005 | duvelisib -0.006 | gandotinib -0.116 | tozasertib 0.036 | [4] 0.064 | doramapimod -0.015 | ispinesib -0.056

TMEM164 (UniProt Q5U3C3)
UniProt Q5U3C3, sequence (Q5U3C3 whole entry, looked up): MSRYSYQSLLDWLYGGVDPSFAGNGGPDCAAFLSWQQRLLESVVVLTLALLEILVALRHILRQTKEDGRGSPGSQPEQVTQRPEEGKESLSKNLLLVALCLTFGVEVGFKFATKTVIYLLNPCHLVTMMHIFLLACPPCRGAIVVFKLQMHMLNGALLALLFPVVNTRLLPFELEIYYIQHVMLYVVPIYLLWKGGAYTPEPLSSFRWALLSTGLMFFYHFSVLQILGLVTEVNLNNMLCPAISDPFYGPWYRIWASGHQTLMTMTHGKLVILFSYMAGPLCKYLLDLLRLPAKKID
inactive: [1] 0 | crizotinib -0.036 | [2] 0.139 | [3] 0.05 | gandotinib -0.204 | tozasertib 0.031 | [4] 0.027 | doramapimod 0.091
active: duvelisib 0.601

USP24 (UniProt Q9UPU5)
inactive: [1] 0.062 | crizotinib 0.204 | [3] 0.015 | duvelisib 0.219 | gandotinib -0.213 | tozasertib 0.045 | [4] -0.017 | doramapimod -0.041 | ispinesib 0.115
active: [2] 0.396

WASHC3 (UniProt Q9Y3C0)
UniProt Q9Y3C0, sequence (Q9Y3C0 whole entry, looked up): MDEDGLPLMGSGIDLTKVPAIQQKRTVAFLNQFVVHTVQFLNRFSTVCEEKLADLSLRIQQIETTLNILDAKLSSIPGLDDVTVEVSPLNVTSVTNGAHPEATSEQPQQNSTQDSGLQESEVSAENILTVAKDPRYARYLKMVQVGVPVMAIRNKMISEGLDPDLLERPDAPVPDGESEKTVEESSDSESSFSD
inactive: [1] -0.014 | [2] 0.096 | [3] -0.039 | duvelisib 0.012 | gandotinib -0.041 | tozasertib 0.021 | [4] 0.014 | doramapimod 0.048
active: crizotinib -0.274 | ispinesib -0.4

VAMP7 (UniProt P51809)
UniProt P51809, sequence (P51809 whole entry, looked up): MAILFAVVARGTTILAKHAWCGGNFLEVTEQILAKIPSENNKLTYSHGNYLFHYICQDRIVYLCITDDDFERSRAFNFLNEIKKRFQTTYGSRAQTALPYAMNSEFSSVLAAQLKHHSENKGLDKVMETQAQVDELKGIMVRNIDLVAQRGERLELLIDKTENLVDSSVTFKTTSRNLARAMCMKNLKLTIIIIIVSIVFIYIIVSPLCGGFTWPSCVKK
active: crizotinib -0.299 | ispinesib -0.275
inactive: [1] 0.021 | [2] 0.005 | [3] -0.046 | duvelisib -0.005 | gandotinib -0.026 | tozasertib 0.005 | [4] -0.011 | doramapimod -0.007

UTP3 (UniProt Q9NQZ2)
inactive: [1] 0.015 | crizotinib 0.061 | [2] -0.494 | [3] 0.363 | duvelisib -0.133 | gandotinib 0.17 | tozasertib 0.017 | [4] -0.04 | doramapimod 0.099 | ispinesib -0.144

TMEM214 (UniProt Q6NUQ4)
UniProt Q6NUQ4, sequence (Q6NUQ4 whole entry, looked up): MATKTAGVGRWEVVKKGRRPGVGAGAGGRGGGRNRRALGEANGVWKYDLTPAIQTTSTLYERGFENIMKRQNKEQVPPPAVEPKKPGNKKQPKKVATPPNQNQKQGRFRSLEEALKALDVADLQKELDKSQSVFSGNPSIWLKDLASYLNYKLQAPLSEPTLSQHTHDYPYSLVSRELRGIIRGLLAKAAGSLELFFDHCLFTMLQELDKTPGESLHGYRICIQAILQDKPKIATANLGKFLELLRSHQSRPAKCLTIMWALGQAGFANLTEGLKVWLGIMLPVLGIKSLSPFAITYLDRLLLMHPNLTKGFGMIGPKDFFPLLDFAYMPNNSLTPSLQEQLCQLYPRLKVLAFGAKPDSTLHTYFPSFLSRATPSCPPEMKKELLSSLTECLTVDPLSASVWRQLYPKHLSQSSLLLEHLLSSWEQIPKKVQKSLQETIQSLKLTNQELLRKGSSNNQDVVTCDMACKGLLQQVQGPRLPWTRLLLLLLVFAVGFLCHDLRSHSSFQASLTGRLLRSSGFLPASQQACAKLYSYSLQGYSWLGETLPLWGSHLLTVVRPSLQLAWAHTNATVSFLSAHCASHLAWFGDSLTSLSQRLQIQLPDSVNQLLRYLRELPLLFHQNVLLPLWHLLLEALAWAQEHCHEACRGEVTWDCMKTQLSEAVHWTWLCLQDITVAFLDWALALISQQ
inactive: [1] -0.018 | crizotinib 0.123 | [2] -0.043 | [3] 0.067 | duvelisib 0.011 | gandotinib -0.079 | tozasertib 0.028 | [4] 0.048 | doramapimod -0.013 | ispinesib 0.072

TRAPPC3 (UniProt O43617)
inactive: [1] -0.003 | crizotinib 0.002 | [2] 0.074 | [3] -0.006 | duvelisib 0.06 | gandotinib -0.048 | tozasertib 0.028 | [4] 0.017 | doramapimod -0.008 | ispinesib -0.023

TMEM106B (UniProt Q9NUM4)
UniProt Q9NUM4, sequence (Q9NUM4 whole entry, looked up): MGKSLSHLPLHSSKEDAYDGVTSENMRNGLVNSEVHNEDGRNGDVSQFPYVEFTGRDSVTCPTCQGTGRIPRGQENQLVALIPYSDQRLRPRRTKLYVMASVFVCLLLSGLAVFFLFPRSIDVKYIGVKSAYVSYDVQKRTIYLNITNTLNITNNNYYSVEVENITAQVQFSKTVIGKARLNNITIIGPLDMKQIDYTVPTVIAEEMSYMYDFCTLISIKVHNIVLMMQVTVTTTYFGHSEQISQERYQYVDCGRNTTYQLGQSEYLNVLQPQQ
inactive: [1] -0.024 | [2] 0.389 | [3] -0.054 | duvelisib 0.03 | gandotinib -0.021 | tozasertib -0.073 | [4] 0 | doramapimod 0.014
active: crizotinib -0.382

TOE1 (UniProt Q96GM8)
inactive: [1] 0.013 | crizotinib 0 | [2] -0.221 | [3] 0.211 | duvelisib -0.01 | gandotinib 0.219 | tozasertib 0.041 | [4] 0.066 | doramapimod 0.065 | ispinesib -0.021

TRAPPC8 (UniProt Q9Y2L5)
inactive: [1] 0.036 | crizotinib -0.033 | [2] -0.008 | [3] 0.032 | duvelisib 0.002 | gandotinib -0.056 | tozasertib 0.015 | [4] 0.117 | doramapimod -0.012 | ispinesib -0.138
